L3MBTL1 block – inhibitors of human L3MBTL1 | Q9Y468 | AlphaScreen L3MBTL1–H3K9me1 peptide binding | Potency, µM (highest dose often 57.1 µM), for inactives: at the top dose activity, negative = inhibition, hits mostly inhibitors | hit rate 0.66% among 230,000; also: % is scaled to controls: 0 for no effect and ±100 for the full control effect; nearly all actives have a fitted effect of over 60% in size
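First, the protein-peptide complex forms for 30 min at room temperature (L3MBTL1 50 nM, biotinylated H3K9me1 peptide 75 nM). Next, compounds are pin-transferred and incubated 30 min. Finally, AlphaScreen beads are added and read after 30 min.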
JMJD2A Tudor inh – JMJD2A Tudor domain (human) inhibition; AlphaScreen JMJD2A-Tudor / H3K4me3 peptide binding; Potency, µM (series often up to 114 µM), for the others: at the top dose activity change, negative = inhibition, usual class: inhibitors; hit rate 4.4% among 390,000; also: % is scaled to controls: 0 for no effect and ±100 for the full control effect; nearly all actives have a fitted effect of over 50% in size
Target sequence (O75164 whole entry, looked up, the tested form may be a part): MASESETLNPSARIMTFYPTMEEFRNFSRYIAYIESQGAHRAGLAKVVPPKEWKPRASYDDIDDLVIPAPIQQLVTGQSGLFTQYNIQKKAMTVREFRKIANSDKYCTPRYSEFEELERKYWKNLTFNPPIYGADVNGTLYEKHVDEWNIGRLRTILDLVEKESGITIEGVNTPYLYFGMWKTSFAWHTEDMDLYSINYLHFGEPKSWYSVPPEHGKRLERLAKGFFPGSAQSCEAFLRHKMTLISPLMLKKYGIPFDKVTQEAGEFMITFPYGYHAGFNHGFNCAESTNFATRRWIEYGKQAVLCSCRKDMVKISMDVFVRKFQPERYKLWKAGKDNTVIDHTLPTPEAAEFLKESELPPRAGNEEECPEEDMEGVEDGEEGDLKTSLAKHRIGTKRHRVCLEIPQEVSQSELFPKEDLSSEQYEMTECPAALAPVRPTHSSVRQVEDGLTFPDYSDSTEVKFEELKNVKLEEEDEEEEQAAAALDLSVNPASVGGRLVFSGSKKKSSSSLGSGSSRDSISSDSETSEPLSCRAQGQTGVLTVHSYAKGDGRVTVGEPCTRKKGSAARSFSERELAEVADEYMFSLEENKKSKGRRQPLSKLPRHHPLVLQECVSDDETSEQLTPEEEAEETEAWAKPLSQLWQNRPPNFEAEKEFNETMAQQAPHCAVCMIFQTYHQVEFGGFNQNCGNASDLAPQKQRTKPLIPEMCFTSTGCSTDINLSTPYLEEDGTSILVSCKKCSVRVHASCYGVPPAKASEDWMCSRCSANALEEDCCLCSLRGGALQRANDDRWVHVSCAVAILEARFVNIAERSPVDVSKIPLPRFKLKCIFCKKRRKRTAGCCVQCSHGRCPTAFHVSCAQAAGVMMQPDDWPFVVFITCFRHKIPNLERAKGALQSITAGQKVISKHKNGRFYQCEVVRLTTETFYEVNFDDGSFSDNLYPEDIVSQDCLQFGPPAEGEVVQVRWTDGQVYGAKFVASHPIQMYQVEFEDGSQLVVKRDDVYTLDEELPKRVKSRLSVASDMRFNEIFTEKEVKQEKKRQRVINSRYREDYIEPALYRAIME
HP1b binding inh – blocks HP1-beta chromodomain binding to methylated histone tails. hit rate 0.56% among 390,000. P83916. AlphaScreen HP1-beta / biotin-H3K9me3 peptide binding. AID 540317. Potency, µM (doses to about 114 µM), without a hit: at the top dose activity change, negative = inhibition, usual class: inhibitors; also: nearly all actives have a fitted effect of over 70% in size
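AlphaScreen: HP1-beta (50 nM) preformed 30 min with biotin-H3(1-18)K9me3 peptide (50 nM) in PBS pH 7.4, 0.01% Tween-20. Compound added for 30 min at RT, then streptavidin donor/nickel chelate acceptor beads (10 ug/mL) for 30 min.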
Sfp PPTase inh – Sfp phosphopantetheinyl transferase inhibition; Q9F4F7; Biochemical Sfp PPTase activity, qHTS; Potency, µM, inactives show largest response in the series, negative = inhibition, usual class: inhibitors; hit rate 3.5% among 310,000; AID 1490;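 also: the enzyme is Sfp with the accession as filed and its product quenches rhodamine fluorescence; 0% = enzyme reaction without inhibitor and -100% = no enzyme wells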
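Sfp 15 nM + cpd, 15 min RT; start w/ rhodamine-CoA 5 uM, BHQ-2-YbbR 12.5 uM (final); 50 mM Hepes pH 7.6, 10 mM MgCl2, 0.01% NP-40, 0.01% BSA; read 525/598 nm at 0 and 30 min.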
BAZ2B inh – BAZ2B (human) inhibition | Q9UIF8 | AlphaScreen BAZ2B-H3K14Ac peptide displacement | Potency, µM (series often up to 114 µM), for the others: at the highest dose activity change, negative = inhibition, usual class: inhibitors | hit rate 4.4% among 360,000; also: % is scaled to controls: 0 for no effect and ±100 for the full control effect; nearly all actives have a fitted effect of over 60% in size
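Protein-peptide AlphaScreen: BAZ2B 50 nM, b-H3K14Ac 50 nM, 1x PBS pH 7.4 + 0.01% Tween-20. Preincubation 30 min RT; cpd 30 min RT (top 110 uM); beads 20 min RT, light-protected.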
G9a block – inhibitors of human histone lysine methyltransferase G9a; G9a H3K9 monomethylation, AlphaScreen, 2 h; hit rate 8.8% among 350,000; Potency, µM (top dose mostly 102 µM), without a hit: at the highest dose activity, negative = inhibition, hits mostly inhibitors; also: % is scaled to controls: 0 for no effect and ±100 for the full control effect; nearly all actives have a fitted effect of over 75% in size
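Signal arises when biotinylated H3K9 peptide, once monomethylated, bridges streptavidin donor and antibody-captured acceptor beads. Enzyme at 20 nM was preincubated 15 min with test compounds; peptide 500 nM and SAM 20 uM then reacted for 2 h.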
Numbers without * were called inactive; [ ] = remark or other dose. This is a sample that favours compounds with a hit; in the whole collection about 12% have one here. Calls follow the shape of the dose curve; as a rule, active = well fitted curve in the direction sought with a large enough effect; inconclusive = small, poorly fitted or top-dose-only effect, or another doubt; inactive = no such curve, though single readings can be large; an effect the other way counts as inactive or inconclusive. Potency is read from the fitted curve at half-maximal effect.

How did Cc1c(Cl)cccc1NC(=O)c1cnc2sc(N3CCOCC3)nn2c1=O do in these assays?
JMJD2A Tudor inh: -13.0%; HP1b binding inh: inconclusive; BAZ2B inh: -6.8%; G9a block: 8.6%[59 µM]

How did CCOc1ccc(-c2nc(CCl)cs2)cc1OC do in these assays?
L3MBTL1 block: 7.0%[11.4 µM]; JMJD2A Tudor inh: 7.0%[57.1 µM]; HP1b binding inh: 70.3%; Sfp PPTase inh: -0.6%; BAZ2B inh: inconclusive; G9a block: 44.7µM*

How did Nc1c2c(nc3cccc(Cl)c13)N(c1ccccc1)CC2 do in these assays?
JMJD2A Tudor inh: -13.7%; HP1b binding inh: 17.6%; Sfp PPTase inh: 8.8%; BAZ2B inh: 6.2%; G9a block: 18.2%

Results for O=C(O)C(Cc1c[nH]c2ccccc12)NS(=O)(=O)c1cccc2nsnc12 (stereo not drawn) ?
L3MBTL1 block: -0.2%; JMJD2A Tudor inh: -4.6%[57.1 µM]; HP1b binding inh: 16.1%; Sfp PPTase inh: 56.2µM*; BAZ2B inh: -30.7%; G9a block: inconclusive

How did CCCCCNC(=O)c1ccc2c(=O)n(CCCOCC)c(=S)[nH]c2c1 do in these assays?
JMJD2A Tudor inh: -18.5%; HP1b binding inh: 37.4%; Sfp PPTase inh: 13.9%; BAZ2B inh: -13.3%; G9a block: 1.3%[59 µM]

How did O=C(Cc1ccc(Cl)cc1)NNC(=S)NC(=O)c1cccs1 do in these assays?
L3MBTL1 block: 0.0%; JMJD2A Tudor inh: -22.7%; HP1b binding inh: 2.4%; Sfp PPTase inh: 25.9%; BAZ2B inh: -12.5%; G9a block: 35.5µM*

Results for CCc1c(C)sc(NC(=S)Nc2nc(C)cc(C)n2)c1C(=O)OC ?
L3MBTL1 block: -3.0%[2.29 µM]; JMJD2A Tudor inh: -27.0%; HP1b binding inh: 10.2%; Sfp PPTase inh: -23.1%; BAZ2B inh: -34.3%; G9a block: -30.2%

How did Cc1cc(-c2ccc(N=Nc3c(S(=O)(=O)O)cc4cc(S(=O)(=O)O)cc(N)c4c3O)c(C)c2)ccc1N=Nc1c(S(=O)(=O)O)cc2cc(S(=O)(=O)O)cc(N)c2c1O do in these assays?
L3MBTL1 block: 0.199µM*; Sfp PPTase inh: 11.2µM*; BAZ2B inh: 1.41µM*; G9a block: inconclusive

How did Cc1cc(C)c(NC(=O)C2CCCN(C(=O)c3cnn(-c4ccccc4)c3-n3cccc3)C2)c(C)c1 (stereo not drawn) do in these assays?
JMJD2A Tudor inh: -7.7%; HP1b binding inh: 37.6%; BAZ2B inh: -11.4%; G9a block: 1.5%[59 µM]

What do the screens show for `CCOc1cc(CN2CCN(S(=O)(=O)Cc3ccccc3)CC2)ccc1OC`?
JMJD2A Tudor inh: -5.5%; HP1b binding inh: 8.6%; Sfp PPTase inh: 19.5%; BAZ2B inh: -0.2%; G9a block: 15.8%

Results for CN(C)CCCN(C(=O)c1ccc(Br)s1)c1nc2cc3c(cc2s1)OCCO3 ?
L3MBTL1 block: -9.8%; JMJD2A Tudor inh: -35.9%; HP1b binding inh: 0.2%; BAZ2B inh: -0.1%; G9a block: inconclusive

How did CCOc1c(Br)cc(CNC2CCCCCCC2)cc1OC do in these assays?
L3MBTL1 block: 6.0%[11.4 µM]; JMJD2A Tudor inh: -16.1%; HP1b binding inh: 16.7%; Sfp PPTase inh: 9.2%; BAZ2B inh: -25.1%; G9a block: -40.9%

Results for CCCCn1c(N)c(N(CC(C)C)C(=O)CSC(C)C(=O)Nc2cc(C)on2)c(=O)[nH]c1=O (stereo not drawn) ?
L3MBTL1 block: 5.7%; JMJD2A Tudor inh: -8.1%; HP1b binding inh: 40.1%; BAZ2B inh: 9.6%; G9a block: 56.2µM*

How did O=C(CCc1ccccc1)Nc1ccccc1[N+](=O)[O-] do in these assays?
L3MBTL1 block: -2.7%; JMJD2A Tudor inh: -27.2%; HP1b binding inh: -15.8%; Sfp PPTase inh: 12.6%; BAZ2B inh: -27.0%; G9a block: inconclusive

Results for Clc1ccccc1CN1CCN(c2ncccn2)CC1 ?
L3MBTL1 block: -6.2%; JMJD2A Tudor inh: 1µM*; HP1b binding inh: inconclusive; Sfp PPTase inh: -22.4%; BAZ2B inh: inconclusive; G9a block: 31.6µM*

Results for CC(C)(C)c1ccccc1OCCCCCn1ccnc1 ?
L3MBTL1 block: -23.3%[11.4 µM]; JMJD2A Tudor inh: 2.82µM*; HP1b binding inh: inconclusive; Sfp PPTase inh: 56.2µM*; BAZ2B inh: 17.8µM*; G9a block: inconclusive

What do the screens show for `N#CCOC(=O)c1sccc1-n1cccc1`?
L3MBTL1 block: -4.1%; JMJD2A Tudor inh: -7.5%; HP1b binding inh: 4.7%; Sfp PPTase inh: 18.4%; BAZ2B inh: -6.0%; G9a block: 5.3%[59 µM]

High-throughput results: PubChem BioAssay, National Center for Advancing Translational Sciences (NCATS)
